# Only some compounds are listed: those with a hit (about 0.51% of all), similar ones and a draw of the others.
# E coli growth-1 – counter-screen for AddAB inhibitors: E. coli growth inhibition; E. coli V3065 growth, OD600 absorbance, 18 h; inhibition, % at 11.9 µM; hit rate 0.27% among 330,000; AID 449728;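 active = inhibition above the campaign's mean inhibition across all tested compounds plus 3 SD, cut at about 9.9% in these data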;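 also: uninfected addAB+ strain grown without phage in ampicillin broth; 0% = DMSO wells and 100% = ciprofloxacin 0.95 µg/ml wells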
# phage Ecoli inh – E. coli growth loss with phage present; growth absorbance; inhibition, % at 11.9 µM; hit rate 0.26% among 360,000; AID 651602; in the data active = inhibition above about 11%
# Tat transport – inhibitors of E. coli Tat protein transport | E. coli MC4100 TorA-mCherry Tat export, fluorescence | inhibition, % at 10 µM | hit rate 0.036% among 340,000;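 active = mean replicate inhibition at least 50% and at least half of replicates individually reaching 50%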;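 also: exported cargo escapes ClpAP degradation while cytoplasmic cargo is degraded and loses fluorescence; 0% = median of neutral control wells and 100% = median of NaSCN control wells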
# AddAB inh – less growth of phage-infected E. coli with AddAB; E. coli expressing H. pylori AddAB, absorbance growth; inhibition, % at 11.9 µM; hit rate 0.29% among 330,000; in the data active = inhibition above about 12%;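 also: 0% = vehicle wells of infected cells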
# E coli growth-2 – inhibitors of Escherichia coli growth. OD600, 23 h; hits give low values. OD600 absorbance (concentration not given with the values). hit rate 0.21% among 330,000. AID 1053175;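 active = OD600 absorbance below the run mean of sample wells minus 3.6 SD, in any replicate, cut at about 0.56 in these data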
# Starred values were filed as active, the others as inactive; i = inactive; ? = inconclusive; nt = no result given.
SMILES,E coli growth-1,phage Ecoli inh,Tat transport,AddAB inh,E coli growth-2
COc1cccc(C=NNC(=O)C(=O)NCc2cccnc2)c1OC,nt,nt,nt,nt,0.655
CC(C)n1ncc2c(C(=O)N3CCN(Cc4ccc(Br)s4)CC3)cc(C3CC3)nc21,-3.0,2.1,52.7*,-0.4,0.704
O=C(O)c1ccccc1O,0.5,4.1,11.4,2.8,0.702
CC(C)NC(=S)NN=Cc1cccnc1,nt,nt,nt,nt,0.642
O=C(Cc1ccccc1)NNC(=S)NC(=O)c1cccs1,-8.3,-3.8,nt,-5.7,0.452*
FC(F)(F)c1cc(CCN2CCNCC2CC2CCCCC2)cc(C(F)(F)F)c1 (stereo not given),nt,nt,nt,nt,0.46*
COCCCNC(=O)CSc1ccsc1[N+](=O)[O-],11.2*,5.6,-2.9,11.6,0.686
Cc1cc(C=NNC(=O)CC#N)c(C)n1-c1ccc([N+](=O)[O-])cc1,nt,nt,nt,nt,0.712
Oc1ccc(CN2CCc3ccccc3C2)c2cccnc12,4.9,7.8,3.5,5.2,0.471*
O=C(CSc1nc2ccccc2[nH]1)Nc1ccc2c(c1)OCCO2,10.2*,9.3,-5.3,11.6,0.621
CC(=O)NC(c1ccccc1)c1cc([N+](=O)[O-])c2cccnc2c1O (stereo not given),-4.9,-4.7,0.7,-2.4,0.694
CC(=O)c1cc(Cl)ccc1OCC(=O)NC1CCCC1,nt,4.9,1.8,nt,0.684
O=C(Nc1ccc(Cl)cc1)Nc1ccc2c(c1)N1CCN=C1S2,3.2,8.3,3.6,0.9,0.497*
CCCSc1ccc(C2N[C@@](C)(C(=O)OC)C3C(=O)N(CC)C(=O)C23)cc1 (stereo not given in full),nt,nt,nt,nt,0.658
CCOC(=O)C(=CNc1ccccc1)[N+](=O)[O-],nt,nt,nt,nt,0.74
COCCCNC(=S)NN=Cc1ccc2c(c1)OCO2,nt,nt,nt,nt,0.658
COc1cccc2cc(C(C)=NNC(=O)c3ccco3)oc12,nt,nt,nt,nt,0.647
CCC(C)C(N)C1=NC(C(=O)N[C@@H](CC(C)C)C(=O)N[C@H](CCC(=O)[O-])C(=O)N[C@H](C(=O)N[C@H]2CCCCNC(=O)[C@H](CC(N)=O)NC(=O)[C@@H](CC(=O)[O-])NC(=O)[C@H](Cc3cnc[nH]3)NC(=O)[C@@H](Cc3ccccc3)NC(=O)[C@H]([C@@H](C)CC)NC(=O)[C@@H](CCCN)NC2=O)[C@@H](C)CC)CS1.[Zn+2] (stereo not given in full),nt,nt,54.3*,nt,nt
Cc1ccc(SCCn2nc(C(=O)O)c3ccccc3c2=O)cc1,2.3,0.8,13.1,5.1,0.737
O=c1c2ccccc2nc(COc2ccccc2)n1N=Cc1ccc(O)cc1O,nt,nt,nt,nt,0.67
Cc1ccc(-c2nc3ccc([N+](=O)[O-])cc3[nH]2)cc1,3.2,4.7,0.5,7.5,0.534
CCCCCCN1Cc2ccccc2C1,-1.1,4.5,2.4,3.3,0.746
COC(=O)NN=Cc1cn(Cc2ccc(Cl)cc2Cl)c2ccccc12,nt,nt,nt,nt,0.699
O=C(CNc1ccccc1)NN=Cc1ccc([N+](=O)[O-])o1,nt,nt,nt,nt,0.493*
Oc1ccc(CN2CCC(Cc3ccccc3)CC2)c2cccnc12,nt,8.8,nt,nt,0.458*
SMILES,E coli growth-1,phage Ecoli inh,Tat transport,AddAB inh,E coli growth-2
OCCN1CCN(CC(O)COc2ccc(C34CC5CC(CC(C5)C3)C4)cc2)CC1 (stereo not given),-2.3,2.4,4.9,-1.4,nt
Cc1cccc(NC(=S)N/N=C/c2ccc([N+](=O)[O-])s2)c1,19.2*,10.8,-10.1,14.7*,nt
COc1cc(C=NNC(=O)C23CC4CC(CC(C4)C2)C3)cc(Br)c1O,nt,nt,nt,nt,0.695
NC(=O)NN=Cc1ccc([N+](=O)[O-])o1,nt,nt,nt,nt,0.064*
CC(=O)NC(c1cc(Cl)c2cccnc2c1O)C1CC1 (stereo not given),2.9,6.4,-0.4,-0.5,0.683
O=C(NCc1ccccn1)c1ccc(C=NO)nc1,nt,nt,nt,nt,0.712
NC1=NC(=O)C(=Cc2ccc(-c3ccc(S(N)(=O)=O)cc3)o2)S1,nt,nt,nt,nt,0.697
O=C1C2C(C(=O)N1/N=C/c1ccc([N+](=O)[O-])o1)C1C=CC2C12CC2 (stereo not given),3.2,0.7,-6.6,6.1,nt
CCCCCCCCCCCCCCCC[n+]1cccc(C(=O)N(CC)CC)c1,-4.4,3.6,?,-16.4,0.433*
CCn1cc(C(=O)NNC(=O)c2ccc(Cl)cc2)c(=O)c2ccc(C)nc21,1.0,nt,0.1,1.8,0.384*
Cc1ccc(C=NNc2nncc(-c3ccccc3)n2)o1,nt,nt,nt,nt,0.706
Cc1nonc1C(=O)NN=Cc1ccc([N+](=O)[O-])o1,nt,nt,nt,nt,0.496*
CN(C)C1CCN(Cc2cc(COCc3ccccc3)c3cccnc3c2O)C1 (stereo not given),10.3*,nt,10.0,7.6,nt
O=C1OCCN1C(=O)C1C(c2ccc(F)cc2)C(c2ccc(F)cc2)=NN1c1ccccc1 (stereo not given),nt,nt,nt,nt,0.715
CC(=O)N1N=C(c2ccccc2)OC1c1ccc([N+](=O)[O-])s1 (stereo not given),1.2,nt,-1.7,-2.2,0.511*
Oc1c(C(Nc2nccs2)c2ccc(C(F)(F)F)cc2)ccc2cccnc12 (stereo not given),nt,8.8,-0.9,nt,0.699
O=C1CCC(c2ccc(-n3ccnc3)cc2)=NN1,1.2,5.7,23.6,-0.2,0.477*
Cn1nc(-c2ccccn2)nc2c(=O)n(C)c(=O)nc1-2,0.7,1.9,-11.4,1.6,0.671
CCN(c1ccccc1)S(=O)(=O)c1ccc(Cl)c(C(=O)O)c1,-2.2,-2.4,-5.3,-1.4,0.552*
C[C@@H](CN1CCC[C@H]1CN1C(N)=NC[C@@H]1Cc1ccccc1)N1C[C@@H](Cc2ccccc2)N(CCc2ccc(Cl)c(Cl)c2)C1=N,6.0,nt,65.8*,7.3,nt
CCOC(=O)c1sc(N=CC2=C(O)CC(C)(C)CC2=O)c(C(=O)OCC)c1C,nt,nt,nt,nt,0.674
CCOC(=O)C1C2COc3ccc(OC)cc3C2N2C(=O)CN(C)C(=O)[C@@]12C (stereo not given in full),nt,nt,nt,nt,0.674
COc1ccc(CC(N)C(=O)NC2C(CO)OC(n3cnc4c(N(C)C)ncnc43)C2O)cc1 (stereo not given),nt,nt,nt,nt,0.302*
C=CCN1C(=O)[C@@H]2Cc3c([nH]c4ccccc34)C(c3ccc(O)cc3)N2C1=S (stereo not given in full),-1.2,nt,4.5,1.2,0.0665*
OCCC1CC(O)C(O)[C@@]2(CCc3ccccc3O2)O1 (stereo not given in full),nt,nt,nt,nt,0.687
SMILES,E coli growth-1,phage Ecoli inh,Tat transport,AddAB inh,E coli growth-2
CCOC(=O)c1c(-c2ccc(-c3ccccc3)cc2)csc1NC(=O)CNCCN(C)C,-3.4,-2.7,13.4,-5.9,0.413*
COc1cccc(NC(=S)Nc2ccc(F)cc2)c1,0.0,3.9,12.2,1.2,0.697
CO[C@@]1(NC(=O)C2SC(=C(C(N)=O)C(=O)O)S2)C(=O)N2C(C(=O)O)=C(CSc3nnnn3C)CSC21 (stereo not given in full),nt,nt,nt,nt,0.061*
CCCC(CN1CCCC1CN1C(N)=NCC1Cc1ccccc1)N1CC(Cc2ccccc2)N(CCc2ccc(Cl)c(Cl)c2)C1=N (stereo not given),nt,nt,nt,nt,0.0615*
COc1ccc(-n2c(Cc3cccn3C)nnc2SCC(=O)Nc2ccc(C(C)=O)cc2)cc1,-0.5,0.0,56.4*,0.3,0.732
CN(C)c1ccc(/C=C/c2ccc3ccccc3[n+]2C)cc1,18.1*,7.5,i,27.9*,0.294*
COc1cccc(C(=O)Oc2c(Br)cc(Br)cc2C=NNC(=O)c2cc(C)[nH]n2)c1,nt,nt,nt,nt,0.741
O=C(OC[C@H]1O[C@@H](OC(=O)c2cc(O)c(O)c(OC(=O)c3cc(O)c(O)c(O)c3)c2)[C@H](OC(=O)c2cc(O)c(O)c(OC(=O)c3cc(O)c(O)c(O)c3)c2)[C@@H](OC(=O)c2cc(O)c(O)c(OC(=O)c3cc(O)c(O)c(O)c3)c2)[C@@H]1OC(=O)c1cc(O)c(O)c(OC(=O)c2cc(O)c(O)c(O)c2)c1)c1cc(O)c(O)c(OC(=O)c2cc(O)c(O)c(O)c2)c1,30.2*,nt,nt,27.6*,nt
CCC[C@@H](CN1CCC[C@H]1CN1C(N)=NC[C@@H]1Cc1ccccc1)N1C[C@@H]([C@H](C)CC)N(CCc2ccc(Cl)c(Cl)c2)C1=N,2.6,nt,0.1,7.3,nt
CCC[C@@H](CN1CCC[C@H]1CN1C(N)=NC[C@H]1CC(C)C)N1C[C@@H](Cc2ccccc2)N(CCc2ccc(Cl)c(Cl)c2)C1=N,8.0,0.7,0.0,4.5,0.0585*
CCCC12CN3CCN(CC(C3)C1=NNC(=O)c1ccccc1N)C2,nt,nt,nt,nt,0.639
CC[n+]1c(/C=C/c2ccc(N(C)C)cc2)ccc2ccccc21,1.7,3.9,-369.9,4.3,0.469*
COc1ccc(NC(=O)CSc2ccc(-c3ccccn3)nn2)cc1OC,1.4,9.4,5.9,0.7,0.681

# Source: PubChem (several laboratories)
